Consider 38 compounds from PubChem BioAssay (Tox21).

“And” between values parts separate entries of the source, which are not always exact repeats. Equal entries are not always repeated. Inconclusive results are not listed. A call without a number means that no potency is given here. Some structures have more than one record in an assay (separate samples or runs), and their calls can disagree. The source made the active and inactive calls. Calls follow the shape of the dose curve; as a rule, active = well fitted activation curve with a large enough effect in the repeat runs; inconclusive = weak or mixed curves; inactive = flat fitted curve, though single readings scatter.
Potency is read from the fitted curve at half-maximal effect.

The assay in a line: A CellTox Green Cytotoxicity Assay to monitor cytotoxicity in HepG2 cells - 8 hour (AID 1224890). Also: nearly all actives have a fitted effect of over 45% in size. As to conditions: CellTox Green fluorescence; series mostly up to 76.8 µM. In a few lines: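 HepG2 cells, 600/well, preincubated 5 h with CellTox Green dye, then exposed to Tox21 compounds in DMSO at 37 C for up to 40 h. Dead-cell DNA fluorescence read at the indicated time point.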
For `CCCCCCCCCCCCCCCCCCn1cc[n+](C)c1`, the Potency was 38.7 µM (active). With `COC[C@H](C)N(C(=O)CCl)c1c(C)csc1C` the entry was “inactive”.

With `C[C@H]1CC[C@@H]2[C@@H](C)[C@H]3[C@H](C[C@H]4[C@@H]5CC=C6CC(O[C@@H]7O[C@H](CO)[C@H](O)[C@H](O[C@@H]8O[C@H](CO)[C@@H](O)[C@H](O)[C@H]8O)[C@H]7O[C@H]7O[C@@H](C)[C@H](O)[C@@H](O)[C@H]7O)CC[C@]6(C)[C@H]5CC[C@]34C)N2C1` (stereo partly drawn), the Potency was 25.3 µM (active). As for `Cc1cc(C)cc(OP(=O)(Oc2cc(C)cc(C)c2)Oc2cc(C)cc(C)c2)c1`, the Potency entry was “inactive”.

On to `Cc1ccc(C(=O)Cl)cc1`, for which the Potency result was “inactive”. With `COP(N)(=S)OC` the entry was “inactive”; with `NNC(=O)c1ccccc1`, “inactive”. For the compound `CCN`, the Potency result is “inactive”.

On to `N#Cc1ccccc1N`, for which the Potency entry was “inactive”. Under `CN(CCCC(O)c1cccnc1)N=O` (stereo not drawn) stands “inactive”; under `S=C=Nc1cccc2ccccc12`, “inactive”. Turning to `O=C(CCCN1CCC2(CC1)C(=O)NCN2c1ccccc1)c1ccc(F)cc1`, the Potency entry was “inactive”. As for `CC(C)(C)OO`, the Potency result was “inactive”.

As for `C[C@]12CC[C@@H]3c4ccc(OC(=O)N(CCCl)CCCl)cc4CC[C@H]3[C@@H]1CC[C@@H]2O`, the Potency entry was “inactive”. With `ClCCN1CCOCC1` the entry was “inactive”; with `[Hg+2].[I-].[I-]`, 15.5 µM (active). Under `Cl/C=C\CCl` stands “inactive”; under `CC(O)C#N` (stereo not drawn), “inactive”. With `c1ccc(OCC2CO2)cc1` (stereo not drawn) the entry was “inactive”; with `ClC1=C(Cl)[C@]2(Cl)[C@@H]3[C@@H]4C[C@@H]([C@H]5O[C@@H]45)[C@@H]3[C@@]1(Cl)C2(Cl)Cl`, 49 µM (active); with `CCOCCOC(C)=O`, “inactive”. Turning to `CCC[CH2][Sn]([CH2]CCC)([CH2]CCC)[O]C(=O)c1ccccc1`, the Potency was 1.1 µM (active). As to `CCCCCCCCCCBr`, the Potency entry is “inactive”. Under `Oc1ccc(I)cc1` stands “inactive”. As for `O=c1[nH]c2ccccc2n1CCCN1CCC(n2c(=O)[nH]c3cc(Cl)ccc32)CC1`, the Potency result is “inactive”. Take `Cc1cc(Cl)ccc1O[C@H](C)C(=O)O`: the Potency entry is “inactive”. `CCCCCCCCCCCCCN1CC(C)OC(C)C1` (stereo not drawn): the Potency result is “inactive”.

Turning to `O=c1ssc(Cl)c1Cl`, the Potency was 24.5 µM (active). For the compound `C[C@@H](Oc1ccc(Cl)cc1Cl)C(=O)O`, the Potency entry is “inactive”. `COP(=O)(CCC(=O)NCO)OC`: the Potency entry was “inactive”.

`C=COCCCl`: the Potency result is “inactive”. Regarding `CNC(C)Cc1ccc2c(c1)OCO2` (stereo not drawn), the Potency result is “inactive”. Under `CCCSP(=O)(OCC)SCCC` stands “inactive”; under `CCS(=O)(=O)c1cccnc1S(=O)(=O)NC(=O)Nc1nc(OC)cc(OC)n1`, “inactive”. As for `CCCCCCCCCCCCCCCC[N+](C)(C)C`, the Potency was 54.9 µM (active) and 21.3 µM (active). With `O=c1[nH]c2ccccc2n1C1CCN(CCCC(c2ccc(F)cc2)c2ccc(F)cc2)CC1` the figure was 54.9 µM (active) and inactive; with `CCOP(=S)(OCC)SCS(=O)(=O)C(C)(C)C`, “inactive”. For the compound `CC(=O)Nc1ccc2c(c1)Cc1ccccc1-2`, the Potency entry is “inactive”.
